Laboratory results from PubChem BioAssay (Tox21).
Inconclusive results are not listed. Values without a mark were called inactive. Active and inactive are the calls of the source. The call rests on the fitted dose curve; in most records, active means well fitted activation curve with a large enough effect in the repeat runs; inconclusive means weak or mixed curves, or effect the other way; inactive means no such curve, though single readings can be large or run the other way.

Assay: qHTS assay to identify small molecule agonists of the estrogen related receptor signaling pathway with the pleiotropic PPARgamma coactivator (PGC) from Tox21 10K library (AID 1224842); further: nearly all actives have a fitted effect of over 15% in size
Settings: PGC/ERR reporter cell line, luciferase ONE-Glo, 18 h; series mostly up to 92.4 µM; activation: at the top concentration
Text: National Center for Advancing Translational Sciences [NCATS] NIH Chemical Genomics Center [NCGC] U.S. Environmental Protection Agency [EPA] National Institutes of Environmental Health Sciences [NIEHS] National Toxicology Program [NTP] Assay overview: Estrogen related receptors (ERRs), the first orphan nuclear receptors discovered, play an important role in the control of cellular energy metabolism. ERRs are required for high-energy production in response to the environmental challenges. The pleiotropic PPARgamma coactivator (PGC) is a major partner of ERR and a key regulator in energy homeostasis. Together they have been implicated in the etiology of metabolic disorders such as Type 2 diabetes and metabolic syndrome. ERR-alpha was also identified as an adverse marker for breast cancer progression; ERR-alpha-positive tumors have a poor prognosis. To screen and to identify environmental compounds that perturb the PGC/ERR signaling pathways could provide valuable information for potential therapeutic or preventive measures in the treatment of metabolic disease. For identifying PGC/ERR agonists, PGC/ERR cell line (provided by NTP) has been used to screen Tox21 10K library.
Assay Protocol Summary: The PGC/ERR cells were dispensed at 2,000 cells/5 ul/well in 1536-well white plates using a Multidrop dispenser. After the assay plates were incubated at a 37 C/5% CO2 incubator for 6 hours, 23 nL of compounds dissolved in DMSO, positive and negative controls or DMSO only was transferred to the assay plate by a pin tool. The plates were incubated at 37 C for 18 hours. 4 ul/well of One-Glo reagent was added into the assay plates using a Flying Reagent Dispenser. After 30-minute incubation at room temperature, the luminescence intensity in the plates was measured using a ViewLux plate reader.
On the % scale 0 is the no-effect control and ±100 the full control effect.

| Structure (SMILES) | activation | outcome |
| --- | --- | --- |
| CC(C)(C)c1nnc(NS(=O)(=O)c2ccccc2)s1 | -0.533% [at 42.5 µM] |  |
| Cc1cc2c(cc1S(N)(=O)=O)S(=O)(=O)CCC2 | 1.73% [at 42.5 µM] |  |
| CCS(=O)(=O)c1ccc(OC)c(C(=O)OC)c1 | -0.225% [at 42.5 µM] |  |
| CCCCCSCCCCC | 0.314% |  |
| O=C1OC(=O)C2CCCCC12 (stereo not given) | 0.713% |  |
| CCOC(=O)[C@H](CCc1ccccc1)N[C@@H](C)C(=O)N1[C@H](C(=O)O)C[C@@H]2CCC[C@@H]21 | -0.774% [at 42.5 µM] |  |
| CC1(C)C(O)C(C)(C)C1O (stereo not given) | 1.53% |  |
| COC(C)(C)CCCC(C)CC=O (stereo not given) | 3.24% |  |
| C=CCOCC(CC)(CO)COCC=C | -0.326% |  |
| CCCCCCCCCCCCCCCCC | 2.29% |  |
| CCOC(=O)c1c(C)n(C)c2ccc(O)cc12 | 1.53% [at 42.5 µM] |  |
| N[C@H](C(=O)O)c1ccc(O)cc1 | 0.319% [at 19 µM] |  |
| OCCOc1ccc(OCCO)cc1 | 3.77% |  |
| O=C(c1ccccc1)C1CCCCC1 | -4.9% |  |
| COC(=O)CCSCCC(=O)OC | 0.207% |  |
| CCOC(C)(C)C | -0.588% |  |
| O=C(O)CCCc1ccccc1 | 0.2% [at 42.5 µM] |  |
| Cc1ccc(=O)n(-c2ccccc2)c1 | 0.0491% [at 42.5 µM] |  |
| CC/C=C\CC/C=C/C(OCC)OCC | 4.65% |  |
| COc1c(N2C[C@@H]3CCCN[C@@H]3C2)c(F)cc2c(=O)c(C(=O)O)cn(C3CC3)c12 | 6.65% [at 42.5 µM] |  |

| Structure (SMILES) | activation | outcome |
| --- | --- | --- |
| CC(C)(c1ccc(O)cc1)c1ccc(O)cc1 |  | inactive |
| C[C@H]1C[C@@H](O)CC(C)(C)C1 | -2.21% |  |
| Cn1c(N)c(N=O)c(=O)n(C)c1=O | -7.4% |  |
| CCSC(=O)N(CC(C)C)CC(C)C | 2.32% |  |
| CC(=O)Nc1ccc(S(N)(=O)=O)cc1 | 3.11% |  |
| COc1ccc2c(c1)CCCC2=O | -2.64% [at 42.5 µM] |  |
| C/C=C(\C)C#N | 2.36% |  |
| NC(=O)Nc1ccccc1 | 0.127% |  |
| CCCCOCCOCCOCCCC | 0.747% |  |
| CC/C=C\CCOC(C)=O | 2.62% |  |
| CCCCCOC(=O)CCCCC | -5.38% |  |
| C=C(C)C(=O)OCCCCCCCC(C)C | 1.95% |  |
| CC(=O)Nc1c(I)cc(I)c(C(=O)O)c1I | 1.11% [at 42.5 µM] |  |
| Nc1c2c(nc3ccccc13)CCCC2O (stereo not given) | -3.96% [at 42.5 µM] |  |
| O=c1[nH]c(=O)n([C@H]2C[C@H](O)[C@@H](CO)O2)cc1I | 13.8% [at 42.5 µM] |  |
| C[C@H](NC(CCc1ccccc1)C(=O)O)C(=O)N1CCC[C@H]1C(=O)O (stereo not given in full) | 0.558% [at 42.5 µM] |  |
| CCOc1ccc(C(=O)OCCN(CC)CC)cc1 | 0.403% [at 42.5 µM] |  |
| N=C(N)c1ccc2cc(OC(=O)c3ccc(N=C(N)N)cc3)ccc2c1 | -0.136% [at 42.5 µM] |  |
| Cc1ccc(Cl)cc1Cl | 0.713% |  |
| NS(=O)(=O)c1ccc(C(=O)O)cc1 | -1.92% [at 42.5 µM] |  |
